This passage reports growth results from PubChem BioAssay (NCI).

Compounds without any hit were thinned out: in the full panel of roughly 83,000, 20% have a hit.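 The endpoint reported here, percent growth, reads 100 for growth as untreated, 0 for no net growth and -100 for all cells dead.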 The source made the active and inactive calls. Rule for the calls: active = growth percent below 10; inactive = the rest.

One test relates to CAKI-1 renal. Briefly: NCI-60 one-dose screen, 48 h (100 = growth as untreated, 0 = no growth, -100 = all killed). Conditions: 10 µM unless noted.
Take `O=C(O)c1nn(-c2ccc(Cl)cc2)nc1N1CCCC1`: the growth was 97.6% (inactive).

On to `COCCNC(=O)Cc1cc(-c2ccc(Cl)cc2)n(-c2ccccc2)c1C`, for which the growth was 73.5% (inactive).

In the case of `CC(=O)[C@H]1CC[C@]2(C)[C@@H]1CC[C@@H]1[C@@]3(C)C/C(=C/c4cccnc4)C(=O)C(C)(C)[C@@H]3CC[C@]12C`, the growth is 72.5% (inactive).

As for `C=C(C)Cn1c(SCC(=O)c2cccs2)nc2sc3c(c2c1=O)CCCC3`, the growth was 53.8% (inactive).

As for `Cc1ccc(C(=O)Nc2ccc(CN3CCN(C)CC3)c(C(F)(F)F)c2)cc1C#Cc1cnc(N)c2ccccc12`, the growth was -81.6% (active).

Turning to `COc1cc(C2CC(c3cccc(Nc4ccncc4)c3)=Nc3c(N)ncnc3N2)cc(OC)c1OC` (stereo not drawn), the growth was 85% (inactive).

For `CO[C@]12C=C/C(=C(/C(=O)OCc3cccnc3)C(=O)CCCCCCCC[C@]3(OC)C=C/C(=C(/C(=O)OCc4cccnc4)C(=O)CCCCCCCC1)O3)O2`, the growth is -29.7% (active).

As for `CCOC(=O)CSc1nc2sc3c(c2c(=O)n1-c1ccccc1)CCCCC3`, the growth was 102% (inactive).

In the case of `CN1CCN(Cc2ccc(NC(=O)c3cncc(C#Cc4cnc(N)c5ccc(C#N)cc45)c3)cc2C(F)(F)F)CC1`, the growth was -51.5% (active).

`CCOC(=O)C1=C(c2ccccc2)N=C2SC=C(c3cccc([N+](=O)[O-])c3)N2C1c1ccc(O)cc1` (stereo not drawn): the growth is 94.3% (inactive).

On to `CCn1c2ccccc2c2cc(C(O)c3cccc4ncccc34)ccc21` (stereo not drawn), for which the growth is 43% (inactive).

Turning to `Cc1c(Cl)cccc1NC(=O)c1sc2nc3c(cc2c1N)CCCC3`, the growth was 33.9% (inactive).

Take `O=C(/C=C/c1ccco1)Nc1ncc(Cc2ccc(F)cc2)s1`: the growth is 34.4% (inactive).

On to `COc1nc2ccccc2cc1/C=[N+](\[O-])c1ccccc1`, for which the growth is 79.8% (inactive).

Turning to `COc1ccc(-c2ccc(-c3ccc(C(=N)N)o3)o2)cc1`, the growth was 34.4% (inactive).

For the compound `C=C(C[n+]1ccccc1)[C@@H]1CC[C@]2(C(=O)OC)CC[C@]3(C)[C@H](CC[C@@H]4[C@@]5(C)CCC(=O)C(C)(C)[C@@H]5CC[C@]43C)[C@@H]12`, the growth is 83.5% (inactive).

`COc1cccc(C(=O)Nc2cccc(NC(=O)c3ccccn3)c2)c1`: the growth was 99.1% (inactive).

Take `N#CC1=C(N)Oc2c(ccc3cccnc23)C1c1ccccc1` (stereo not drawn): the growth was 39.9% (inactive).

In the case of `COc1ccc(C2=NN(C=O)C(c3ccc(Oc4nc5c(c(=O)n(C)c(=O)n5C)n4C)c(OC)c3)C2)cc1` (stereo not drawn), the growth is 75.2% (inactive).

As to `CCCS(=O)(=O)Nc1cccc(Nc2ncnc3cc(NC(=O)CCl)ccc23)c1Cl`, the growth was -74.6% (active).

Turning to `C=C(C)[C@@H]1CC[C@]2(C(=O)NC(C)=O)CC[C@]3(C)[C@H](CC[C@@H]4[C@@]5(C)CCCNC(C)(C)[C@@H]5CC[C@]43C)[C@@H]12`, the growth was 71.8% (inactive).

On to `COc1cccc(CNc2nnc(C)c(C)n2)c1O`, for which the growth is 100% (inactive).

As to `O=C(/C=C/c1ccc(Cl)cc1)c1ccc(-n2cc(CN3CCN(c4cc5c(cc4F)c(=O)c(C(=O)O)cn5C4CC4)CC3)nn2)cc1`, the growth is 75.5% (inactive).

Consider `COc1cccc2cc(N(C)c3nc(C)nc4c3CCC4)ccc12`, for which the growth was 18.4% (inactive).

Take `Cc1c2cnccc2c(C)c2c1c1cc(C(=O)O)ccc1n2C`: the growth was -6.62% (active).

In the case of `C=C1C(=O)O[C@H]2[C@H]1CC/C(CNC(=O)/C=C/c1cc(OC)c(OC)c(OC)c1)=C\CC[C@@]1(C)O[C@@H]21`, the growth is 33.9% (inactive).

On to `Cc1nc2ccccc2c(/C=C/c2ccc(Br)cc2)c1C(=O)/C=C/c1ccccc1`, for which the growth was 4.36% (active).

Regarding `CC(=O)O[C@H]1C[C@@]2(C)[C@@H](C[C@@H](O)[C@H]3[C@@]4(C)CC[C@H](N5CCCC5)[C@@H](C)[C@@H]4CC[C@@]32C)/C1=C(\CCC=C(C)C)C(=O)O`, the growth was 91.6% (inactive).

Take `O=C(O)c1cc2ccccc2s1`: the growth is 94.7% (inactive).

As for `CC(=O)OCCOc1cc(Cl)c(Cl)cc1Cl`, the growth is 96.5% (inactive).

In the case of `Cc1cc(=O)oc2cc(Oc3nc(-c4ccccc4)cn4c(-c5ccccc5)cnc34)ccc12`, the growth was 85.2% (inactive).

For `CN(Cc1ccccc1)c1nc(Cl)c(C2CC(c3ccc(Cl)cc3)=NN2c2cc(Cl)cc(Cl)c2)s1` (stereo not drawn), the growth is 84.4% (inactive).

`COC(=O)c1c(C)nc(C)c2c1C(=O)C(Br)=C(NCCCCO)C2=O`: the growth is 70.5% (inactive).

`COc1cc(/C=C/c2cc(/C=C/c3ccc(O)c(OC)c3)n(C(=O)Nc3ccc(C)cc3C)n2)ccc1O`: the growth was -36.6% (active).

Take `Cc1cc2nc(C(Cl)Cl)nc(-c3ccccc3)n2n1`: the growth is 35% (inactive).

As for `CN1C(=O)N(C)C2C1NN=c1s/c(=C\c3ccccc3F)c(=O)n12` (stereo not drawn), the growth was 31.4% (inactive).

The subject of another test is A498 renal. Described as above. Conditions: 10 µM unless noted.
Consider `O=C(O)c1nn(-c2ccc(Cl)cc2)nc1N1CCCC1`, for which the growth is 74.3% (inactive).

As for `COCCNC(=O)Cc1cc(-c2ccc(Cl)cc2)n(-c2ccccc2)c1C`, the growth was 89.9% (inactive).

As for `O=C(Nc1ccc(Oc2cccc(F)c2)c(Cl)c1)c1cnccn1`, the growth was 69.4% (inactive).

Take `CC(=O)[C@H]1CC[C@]2(C)[C@@H]1CC[C@@H]1[C@@]3(C)C/C(=C/c4cccnc4)C(=O)C(C)(C)[C@@H]3CC[C@]12C`: the growth is 100% (inactive).

With `C=C(C)Cn1c(SCC(=O)c2cccs2)nc2sc3c(c2c1=O)CCCC3`, the growth is 72.1% (inactive).

Regarding `Cc1ccc(C(=O)Nc2ccc(CN3CCN(C)CC3)c(C(F)(F)F)c2)cc1C#Cc1cnc(N)c2ccccc12`, the growth was -32.5% (active).

With `COc1cc(C2CC(c3cccc(Nc4ccncc4)c3)=Nc3c(N)ncnc3N2)cc(OC)c1OC` (stereo not drawn), the growth was 87.4% (inactive).

On to `CO[C@]12C=C/C(=C(/C(=O)OCc3cccnc3)C(=O)CCCCCCCC[C@]3(OC)C=C/C(=C(/C(=O)OCc4cccnc4)C(=O)CCCCCCCC1)O3)O2`, for which the growth was -88.4% (active).

As to `CCOC(=O)CSc1nc2sc3c(c2c(=O)n1-c1ccccc1)CCCCC3`, the growth is 105% (inactive).

Consider `CN1CCN(Cc2ccc(NC(=O)c3cncc(C#Cc4cnc(N)c5ccc(C#N)cc45)c3)cc2C(F)(F)F)CC1`, for which the growth is -29.8% (active).

As for `CCOC(=O)C1=C(c2ccccc2)N=C2SC=C(c3cccc([N+](=O)[O-])c3)N2C1c1ccc(O)cc1` (stereo not drawn), the growth was 78.9% (inactive).

Take `CCn1c2ccccc2c2cc(C(O)c3cccc4ncccc34)ccc21` (stereo not drawn): the growth is 8.73% (active).

Turning to `Cc1c(Cl)cccc1NC(=O)c1sc2nc3c(cc2c1N)CCCC3`, the growth was -1.63% (active).

Take `O=C(/C=C/c1ccco1)Nc1ncc(Cc2ccc(F)cc2)s1`: the growth is 19.3% (inactive).

As to `COc1nc2ccccc2cc1/C=[N+](\[O-])c1ccccc1`, the growth is 90.3% (inactive).

With `COc1ccc(-c2ccc(-c3ccc(C(=N)N)o3)o2)cc1`, the growth was 9.73% (active).

Take `C=C(C[n+]1ccccc1)[C@@H]1CC[C@]2(C(=O)OC)CC[C@]3(C)[C@H](CC[C@@H]4[C@@]5(C)CCC(=O)C(C)(C)[C@@H]5CC[C@]43C)[C@@H]12`: the growth was 88.7% (inactive).

For `COc1cccc(C(=O)Nc2cccc(NC(=O)c3ccccn3)c2)c1`, the growth is 93% (inactive).

`N#CC1=C(N)Oc2c(ccc3cccnc23)C1c1ccccc1` (stereo not drawn): the growth was 9.1% (active).

On to `COc1ccc(C2=NN(C=O)C(c3ccc(Oc4nc5c(c(=O)n(C)c(=O)n5C)n4C)c(OC)c3)C2)cc1` (stereo not drawn), for which the growth is 85.5% (inactive).

Consider `CCCS(=O)(=O)Nc1cccc(Nc2ncnc3cc(NC(=O)CCl)ccc23)c1Cl`, for which the growth is 9.01% (active).

For `Cn1cc(-c2csc(-c3cn(C)c4ccc(F)cc34)n2)c2cnccc21`, the growth is 78.3% (inactive).

As for `C=C(C)[C@@H]1CC[C@]2(C(=O)NC(C)=O)CC[C@]3(C)[C@H](CC[C@@H]4[C@@]5(C)CCCNC(C)(C)[C@@H]5CC[C@]43C)[C@@H]12`, the growth was 88.6% (inactive).

Regarding `COc1cccc(CNc2nnc(C)c(C)n2)c1O`, the growth was 95.3% (inactive).

As to `O=C(/C=C/c1ccc(Cl)cc1)c1ccc(-n2cc(CN3CCN(c4cc5c(cc4F)c(=O)c(C(=O)O)cn5C4CC4)CC3)nn2)cc1`, the growth is 60.5% (inactive).

For the compound `COc1cccc2cc(N(C)c3nc(C)nc4c3CCC4)ccc12`, the growth is -11.4% (active).

In the case of `O=C(O)CCCN1C(=O)CSC1=S`, the growth was 105% (inactive).

For `Cc1c2cnccc2c(C)c2c1c1cc(C(=O)O)ccc1n2C`, the growth is -57.4% (active).

In the case of `C=C1C(=O)O[C@H]2[C@H]1CC/C(CNC(=O)/C=C/c1cc(OC)c(OC)c(OC)c1)=C\CC[C@@]1(C)O[C@@H]21`, the growth was -9.24% (active).

Regarding `Cc1nc2ccccc2c(/C=C/c2ccc(Br)cc2)c1C(=O)/C=C/c1ccccc1`, the growth was 18% (inactive).

Regarding `CC(=O)OCCOc1cc(Cl)c(Cl)cc1Cl`, the growth was 82.8% (inactive).

Consider `CCN1CCN(c2nc(NNC(=O)c3ccc(OC)cc3)nc(N3CCN(C(c4ccccc4)c4ccccc4)CC3)n2)CC1`, for which the growth was 60.1% (inactive).

Turning to `Cc1cc(=O)oc2cc(Oc3nc(-c4ccccc4)cn4c(-c5ccccc5)cnc34)ccc12`, the growth was 9.88% (active).

Regarding `CN(Cc1ccccc1)c1nc(Cl)c(C2CC(c3ccc(Cl)cc3)=NN2c2cc(Cl)cc(Cl)c2)s1` (stereo not drawn), the growth is 111% (inactive).

With `COc1cc(/C=C/c2cc(/C=C/c3ccc(O)c(OC)c3)n(C(=O)Nc3ccc(C)cc3C)n2)ccc1O`, the growth was -14.7% (active).

In the case of `Cc1cc2nc(C(Cl)Cl)nc(-c3ccccc3)n2n1`, the growth is 20.8% (inactive).

On to `CN1C(=O)N(C)C2C1NN=c1s/c(=C\c3ccccc3F)c(=O)n12` (stereo not drawn), for which the growth is 1.45% (active).
